# PubChem BioAssay AID588819 (The Scripps Research Institute Molecular Screening Center, 2011)
# Among all 360,000 compounds or so, about 320 (0.089%) were called active. No stated cut-off is given here; in the data, active means activation above about 19% (passing the limit was not always enough); inactive means the rest. The entries come from a sample that favours actives as a whole.
# Molecular target: Muscarinic acetylcholine receptor M1 (Homo sapiens) (UniProt P11229)
# Assay: human M1 muscarinic receptor positive allosteric modulators, primary screen, CHO-K1 cells, Fluo-8 calcium fluorescence, 1536-well (AID 588819)
# Details: CHO-K1 hM1, Fluo-8 calcium fluorescence, ACh EC20; at 3 µM; stronger effect = higher value; 0% = ACh EC20, 100% = maximal ACh
# Chain of Muscarinic acetylcholine receptor M1 (Homo sapiens) (P11229 whole entry, looked up): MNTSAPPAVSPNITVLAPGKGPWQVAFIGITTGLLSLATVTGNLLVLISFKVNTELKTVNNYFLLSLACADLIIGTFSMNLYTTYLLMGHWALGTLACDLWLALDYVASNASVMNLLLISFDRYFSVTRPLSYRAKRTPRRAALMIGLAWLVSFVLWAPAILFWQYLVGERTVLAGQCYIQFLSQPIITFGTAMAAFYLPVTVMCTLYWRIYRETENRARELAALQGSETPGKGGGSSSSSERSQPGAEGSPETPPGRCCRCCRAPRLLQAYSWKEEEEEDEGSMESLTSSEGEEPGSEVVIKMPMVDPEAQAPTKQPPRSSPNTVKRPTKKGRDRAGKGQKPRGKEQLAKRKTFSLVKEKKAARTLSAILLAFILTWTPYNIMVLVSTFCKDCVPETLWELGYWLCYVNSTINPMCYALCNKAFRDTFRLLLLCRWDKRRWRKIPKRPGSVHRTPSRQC
row,SMILES,activation
1,Nc1ncnc2c1ncn2[C@@H]1O[C@H](CNC(=O)[C@H](N)Cc2cccnc2)[C@@H](O)[C@H]1O,2.46% (inactive)
2,CC(NC(=O)C(C)(C)C)C(c1cccs1)N1CCN(Cc2ccccc2)CC1 (stereo not drawn),-8.56% (inactive)
3,CN=C1SC(C(=O)O)CC(=O)N1C (stereo not drawn),7.37% (inactive)
4,O=C(Cc1ccc(NC(=O)C2CCCN(C(=O)C3CCCCC3)C2)cc1)Nc1cccc(C(=O)N2CCCCC2)c1 (stereo not drawn),3.87% (inactive)
5,CC(=O)NC(Cc1ccc(F)c(F)c1)C(=O)NC1CCN(c2nnnn2-c2ccccc2)CC1 (stereo not drawn),1.64% (inactive)
6,CCCn1nc(C(=O)OCc2nc(N)nc(Nc3ccccc3C)n2)c2ccccc2c1=O,11.4% (inactive)
7,CCn1c(CN2C(=O)CSc3ccccc32)n[nH]c1=S,-0.34% (inactive)
8,O=C1N[C@@H](Cc2ccccc2)C(=O)N2[C@H]1C[C@]1(Br)c3ccccc3N(S(=O)(=O)c3ccccc3)[C@H]21,7.1% (inactive)
9,COc1ccccc1C(=O)NCC(=O)OCC(=O)Nc1nnc(-c2ccccc2)o1,7.11% (inactive)
10,COc1ccc(NC(=O)CN(C)C(=O)CC2CCCCC2)cc1,15.3% (inactive)
11,CCc1c(C)nc2ncnn2c1N1CCC(C(=O)NCc2ccc3c(c2)OCO3)CC1,5.91% (inactive)
12,O=C(O)c1ccc(NN=CC2=C(N3CCOCC3)/C(=C/c3ccccc3)CC2)cc1,1.33% (inactive)
13,CCC(C)NCCOCCOc1ccc(Br)cc1C (stereo not drawn),-26.7% (inactive)
14,ONC(=Nc1ccccc1)c1ccccc1Cl,2.82% (inactive)
15,CN(C)/C=C/c1c(C#N)c(=O)ncn1Cc1ccccc1,-0.11% (inactive)
16,O=C(O)c1cccc(S(=O)(=O)Nc2ccc(O)cc2Sc2nc3ccccc3s2)c1,31.9% (active)
17,Nc1nnnn1/N=C/c1cccs1,1.93% (inactive)
18,Cc1ccc(-c2csc(N3CCN(c4cc5c(cc4Cl)nc(-c4ccncc4)n5CCOCCO)CC3)n2)cc1,21.4% (inactive)
19,COc1ccc(CN2CC[C@H]3C=CC[C@@H](C(=O)N4CCOCC4)[C@H]3C2=O)cc1OC,1.94% (inactive)
20,O=C(O)C1CCN(S(=O)(=O)N2CCOCC2)CC1,29.8% (active)

row,SMILES,activation
1,CC(OC(=O)c1ccccc1OCc1ccc(Cl)cc1)C(N)=O (stereo not drawn),-0.86% (inactive)
2,COC(=O)c1ccc2nc(C3CCCCC3)c(Cc3cccc(F)c3)n2c1,27% (active)
3,CCn1c(SC(C)C(=O)Nc2ccc(N3CCOCC3)cc2)nnc1-c1ccco1 (stereo not drawn),5.42% (inactive)
4,COc1ccccc1OCC(=O)OCn1c(SC)nnc(C)c1=O,2.31% (inactive)
5,COc1ccc(CCNC(=O)CN(C)S(=O)(=O)c2ccc3nc(C)sc3c2)cc1OC,8.1% (inactive)
6,CC(C)N1CCC(N2CCN(Cc3cccnc3)CC2CCO)CC1 (stereo not drawn),7.42% (inactive)
7,COCC(=O)Nc1cc(C(=O)OC)cc(C(=O)OC)c1,7.56% (inactive)
8,COc1ccc(NS(=O)(=O)c2ccc(NC(=O)c3ccc(N(C)S(C)(=O)=O)cc3)cc2)cc1,8.88% (inactive)
9,Cc1cccc(C)c1NC(=O)C1(N(C(=O)c2ccccn2)c2ccc(O)cc2)CCCCC1,-1.06% (inactive)
10,CCCC(C)NC(=O)C1CCN(C(=O)C2CC(=O)N(c3ccc(C)cc3)C2)CC1 (stereo not drawn),14.6% (inactive)
11,COc1cccc(-c2noc(C3CCCN(C(=O)c4ccc(F)cc4)C3)n2)c1 (stereo not drawn),22.6% (inactive)
12,COCCNC(=S)N(CCc1c(C)[nH]c2ccc(C)cc12)Cc1cccnc1,9.1% (inactive)
13,O=C(CN1C(=O)C2C3C=CC(C3)C2C1=O)NCC1COc2ccccc2O1 (stereo not drawn),19.5% (active)
14,Cc1cccc(N2CC(C)Cn3c2nc2c3c(=O)n(CC(=O)OCc3ccccc3)c(=O)n2C)c1 (stereo not drawn),6.13% (inactive)
15,CCOCc1nnc(NC(=O)CSc2ccc(C)cc2)s1,3.8% (inactive)
16,COCCNC(=O)C1CCN(C(=O)C2CC(=O)N(c3ccc(C)cc3)C2)CC1 (stereo not drawn),29.5% (active)
17,CCOC(=O)c1cc2occc2n1CC(=O)N1CCN(C(=O)c2ccco2)CC1,0.31% (inactive)
18,O=C(O)C1CCN1C1CCCCC1 (stereo not drawn),3.48% (inactive)
19,CCOC(=O)C(=O)C1C(=O)Nc2ccccc21 (stereo not drawn),1.1% (inactive)
20,Cc1ccc(S(=O)(=O)N2C3C=CC(C3)C2C(=O)O)cc1 (stereo not drawn),1.95% (inactive)

row,SMILES,activation
1,C/C(=N/NC(=O)c1ccncc1)c1ccc2c(c1)OCO2,6.79% (inactive)
2,C/C(=N/NC(=O)c1ccn(C)n1)c1ccncc1,33.2% (active)
3,CSCCC(NC(=O)c1ccco1)C(=O)Nc1cc(C)ccn1 (stereo not drawn),3.47% (inactive)
4,Cc1ccc(N2CC(C(=O)Nc3cc(Cl)ccc3-n3cncn3)CC2=O)cc1 (stereo not drawn),8.82% (inactive)
5,O=C(C(NS(=O)(=O)c1cccc2nsnc12)c1ccccc1)N1CCN(c2ccccn2)CC1 (stereo not drawn),-10.2% (inactive)
6,Cc1ccc(NS(=O)(=O)c2c(C)[nH]c(=O)[nH]c2=O)cc1C,6.73% (inactive)
7,Cc1cc(C)cc(N(CC(=O)NC2CCCC2)C(=O)CCC(=O)Nc2nccs2)c1,1.06% (inactive)
8,COc1ccc(CNC(=O)C2CCN(S(=O)(=O)N3CCOCC3)CC2)cc1,5.85% (inactive)
9,CC(C)(C)NC(=O)COC(=O)c1cc(Cl)ccc1[N+](=O)[O-],4.45% (inactive)
10,Cc1ccc(-c2cc(C(=O)N/N=C/C=C/c3ccco3)c3ccccc3n2)cc1C,21.5% (active)
11,CCCC(=O)N1CCN(c2nnc(-c3ccc(C)cc3)c3ccccc23)CC1,-14.5% (inactive)
12,Oc1cccc(CCc2ccccn2)c1,4.71% (inactive)
13,COc1ccc(CNC(=O)COC(=O)CCS(=O)(=O)c2ccc(C)cc2)cc1OC,4.46% (inactive)
14,CC(C)c1nc2ccc(C(=O)O)cc2[nH]1,31.2% (active)
15,Cc1cccc(NC(=O)C2CCCN2S(=O)(=O)c2ccc(F)cc2)c1C (stereo not drawn),3.34% (inactive)
16,CC(C)CCNC(=O)C1CCCN(S(=O)(=O)c2ccc(F)cc2)C1 (stereo not drawn),3.91% (inactive)
17,Nc1nnnn1/N=C/c1cccc(Br)c1,11.8% (inactive)
18,CNC(=O)c1nnc(Cc2ccc(Cl)cc2)o1,5.02% (inactive)
